Among the data in PubChem BioAssay (EPA / NIEHS) are outcome and AC50 values, retold here.

Records with an inconclusive call do not appear. Active and inactive are the calls of the source. How the source made its calls, unless noted: active means hit-call score of the fitted dose curve at least 0.9, where 1 is the maximum; inconclusive means response in the unintended direction; inactive means score below 0.9. Where a SMILES comes first, the peptide text is derived from it. Bridges are numbered along the chain shown (N, C = ends). [ ]: non-standard residue; d: D form. The star is where a group is joined. Ileψ(thiazoline)Cys = CC[C@H](C)[C@H](N)C1=N[C@H](C(=O)*)CS1; dOrn = NCCC[C@@H](N)C(=O)O

The nature of assay [1]: TOX21_p53_BLA_p2_viability: Viability Assessment in the Tox21 HCT-116 p53 Agonism Beta-lactamase Assay, Phase 2 (AID 2283591).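 Further: compound exposure lasted 16 h at 37 °C; actives lower the ATP signal meaning cytotoxicity.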 Summed up:
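Cytotoxicity readout: CellTiter-Glo ATP luminescence, 30 min at room temperature, after the beta-lactamase read. Cells were HCT116 exposed 16 h at 37C to compounds pin-transferred at 217-fold dilution from DMSO stocks.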

Assay [2] deals with Cellular tumor antigen p53 (Homo sapiens) (UniProt P04637). The assay is described as follows: TOX21_p53_BLA_p2_ratio: Tox21 HCT-116 p53 Agonism Beta-lactamase Assay, Ratio, Phase 2 (AID 2283592). In a few lines:
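Gain-of-signal p53 agonism was scored from the beta-lactamase FRET ratio (460/530 nm, 405 nm excitation) in HCT116 cells treated 16 h at 37C, 5% CO2, with DMSO serving as negative control and baseline.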

A short description of assay [3]: TOX21_p53_BLA_p3_viability: Viability Assessment in the Tox21 HCT-116 p53 Agonism Beta-lactamase Assay, Phase 3 (AID 2283593).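 Further: cells exposed to compound for 16 h before reading.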 Summed up: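 Cellular ATP was quantified by CellTiter-Glo luminescence, read after 30 min at room temperature. Beforehand, HCT116 cells (4000/well) received compound 5 h post-seeding, 217-fold diluted from DMSO, then incubated 16 h at 37C.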

Assay [4] concerns the target Cellular tumor antigen p53 (Homo sapiens) (UniProt P04637). The assay is described as follows: TOX21_p53_BLA_p3_ratio: Tox21 HCT-116 p53 Agonism Beta-lactamase Assay, Ratio, Phase 3 (AID 2283596). In a few lines:
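HCT116 p53-bla cells (4000/well) given compound in DMSO (217-fold dilution) after 5 h, incubated 16 h at 37C. CCF4-AM substrate 2 h at room temperature; 460/530 nm emission ratio, gain fitted against DMSO.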

Assay [5] in a line: TOX21_p53_BLA_p4_viability: Viability Assessment in the Tox21 HCT-116 p53 Agonism Beta-lactamase Assay, Phase 4 (AID 2283597).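 Further: hits lower the luminescence signal meaning cytotoxicity.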 In a few lines: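 Following a 16 h exposure at 37C, the treated HCT116 wells were first read for the FRET ratio. They were then lysed with CellTiter-Glo, and ATP luminescence was recorded after 30 min at room temperature.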
In assay [6] the target is Cellular tumor antigen p53 (Homo sapiens) (UniProt P04637). Briefly: TOX21_p53_BLA_p5_ratio: Tox21 HCT-116 p53 Agonism Beta-lactamase Assay, Ratio, Phase 5 (AID 2283599). Summed up: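 Beta-lactamase reporter ratio (blue 460 nm over green 530 nm, 405 nm excitation) after 2 h CCF4-AM loading, in HCT-116 cells exposed 16 h at 37 C to compounds pinned at 217-fold dilution. Increases relative to DMSO baseline scored.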
Chain of Cellular tumor antigen p53 (Homo sapiens) (P04637 whole entry, looked up): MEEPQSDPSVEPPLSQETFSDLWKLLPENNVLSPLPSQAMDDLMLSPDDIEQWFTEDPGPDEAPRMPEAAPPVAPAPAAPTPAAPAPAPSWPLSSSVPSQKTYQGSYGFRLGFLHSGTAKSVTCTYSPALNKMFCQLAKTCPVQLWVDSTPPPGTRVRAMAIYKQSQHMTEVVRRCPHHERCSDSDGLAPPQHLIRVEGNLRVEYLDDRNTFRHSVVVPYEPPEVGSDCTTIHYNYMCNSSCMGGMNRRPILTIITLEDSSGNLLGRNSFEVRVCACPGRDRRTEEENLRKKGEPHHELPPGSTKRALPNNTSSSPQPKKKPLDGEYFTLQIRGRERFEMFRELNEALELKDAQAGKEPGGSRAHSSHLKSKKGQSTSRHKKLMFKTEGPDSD

For assay [7] the target is unchanged. The assay is described as follows: TOX21_p53_BLA_p4_ratio: Tox21 HCT-116 p53 Agonism Beta-lactamase Assay, Ratio, Phase 4 (AID 2283601). Summed up:
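Signal is the blue/green (460nm/530nm) ratio of cleaved versus uncleaved CCF4-AM substrate, read after 2 h substrate loading. Cells were HCT116 carrying the p53-responsive beta-lactamase reporter, dosed 16 h at 37C, 5% CO2; CellTiter-Glo measured in parallel.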

Assay [8] is described as follows: TOX21_p53_BLA_p5_viability: Viability Assessment in the Tox21 HCT-116 p53 Agonism Beta-lactamase Assay, Phase 5 (AID 2283600). In a few lines: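 After the 460/530 nm beta-lactamase measurement, the wells received an ATP-detection luciferase reagent; signal was read 30 min later at RT. Compound treatment lasted 16 h on cells pre-incubated 5 h post-seeding.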
Assay [9] in a line: CCTE_Harrill_HTTr_Viability_MCF7: CCTE's 6-hour Cell Viability Assessment for the High-Throughput Transcriptomics (HTTr) Platform, in MCF-7 cells cultured in DMEM + 10% fetal bovine serum, Harrill Lab (AID 2284010; active means hit-call score of the fitted dose curve at least 0.9, where 1 is the maximum; inactive means score below 0.9). In a few lines:
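Cells were dosed with chemicals in an eight-point dilution series, imaged 6 hours later for propidium iodide uptake, and the endpoint was analyzed by bidirectional fitting against DMSO as negative control.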

Assay [10] is described as follows: CCTE_Harrill_HTTr_Apoptosis_MCF7: CCTE's 6-hour Apoptosis Assessment for the High-Throughput Transcriptomics (HTTr) Platform, in MCF-7 cells cultured in DMEM + 10% fetal bovine serum, Harrill Lab (AID 2284011; active means hit-call score of the fitted dose curve at least 0.9, where 1 is the maximum; inactive means score below 0.9). Summed up: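 High-content imaging of CellEvent Caspase 3/7 Green signal follows a six-hour exposure, with eight concentrations per chemical. MCF-7 cells grown in DMEM plus 10% fetal bovine serum; activity fitted in both directions against DMSO.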

Turning to `COc1cc(/C=C/c2ccccc2)oc(=O)c1`, the result in [1], in [2], in assay [3], in assay [4], in assay [5] and in assay [6] was inactive. Besides, the result in [7] was inactive.

With `O=C(OCC1CO1)C1CCCCC1C(=O)OCC1CO1` (configuration not stated), the result in assay [1], in assay [3], in assay [4], in assay [5], in assay [6] and in assay [7] was inactive. Further, the AC50 in assay [2] was 61 µM (active).

On to `CCC(C(=O)OCCN(CC)CC)c1ccccc1` (configuration not stated), for which the compound was called inactive in [1], in assay [2], in [3], in [4], in assay [5] and in assay [6]. Moreover, in assay [7], the result was inactive.

Turning to `Cc1cc(C)c(N)c(Cl)c1`, the outcome in [1], in assay [2], in [3], in assay [4], in assay [5] and in assay [6] was inactive. Moreover, the outcome in [7] was inactive.

As to `CC(=O)NCCCCCC(=O)O`, the outcome in assay [1], in assay [2], in assay [3], in [4], in assay [5] and in [6] was inactive. The result in assay [7] was inactive.

`C=Cc1c(C)c2cc3[nH]c(cc4nc(cc5nc(cc1[nH]2)C(C)=C5CCC(=O)O)C(CCC(=O)O)=C4C)c(C)c3C=C`: the result in assay [1], in assay [2], in assay [3], in assay [4], in assay [5] and in assay [6] was inactive. Moreover, the outcome in [7] was inactive.

For `CCc1cccc(N(C)C(N)=Nc2cccc3ccccc23)c1`, the result in [1], in [2], in assay [3], in [4], in assay [5] and in [6] was inactive. For the same compound, the outcome in [7] was inactive.

For the compound `O=[N+]([O-])c1ccc(NCCO)c(OCCO)c1`, the call in assay [1], in [2], in assay [3], in [4], in [5] and in [6] was inactive. For the same compound, in assay [7], the result was inactive.

Consider `O=P(O)(O)C(O)(Cc1cccnc1)P(=O)(O)O`, for which the outcome in assay [1], in [2], in [3], in assay [4], in assay [5] and in assay [6] was inactive. For the same compound, the result in [7] was inactive.

As to `CNC(=O)c1ccccc1Sc1ccc2c(/C=C/c3ccccn3)n[nH]c2c1`, the compound was classed as inactive in assay [1], in assay [3] and in assay [5]. Further, the AC50 in [2] was 0.922 µM (active); in assay [4] it was 1.02 µM (active); in assay [6], 0.894 µM (active); in assay [7], 0.738 µM (active).

For `CCCCCCCCCCCCCC(=O)OCC(COP(=O)([O-])OCC[N+](C)(C)C)OC(=O)CCCCCCCCCCCCC` (configuration not stated), the outcome in assay [1], in [2], in [4], in assay [5], in [6] and in assay [7] was inactive. Also, the half-maximal activity concentration (AC50) in assay [3] was 42.8 µM (active).

As for `Cc1ccc(O)c(C(=O)c2ccccc2)c1`, the result in assay [1], in [2], in assay [3], in assay [4], in [5] and in assay [6] was inactive. Further, the outcome in assay [7] was inactive.

As for `CC[C@H]1OC(=O)[C@H](C)[C@@H](O[C@H]2C[C@@](C)(OC)[C@@H](O)[C@H](C)O2)[C@H](C)[C@@H](O[C@@H]2O[C@H](C)C[C@H](N(C)C)[C@H]2O)[C@](C)(OC)C[C@@H](C)C(=O)[C@H](C)[C@@H](O)[C@]1(C)O`, the result in assay [1], in assay [2], in assay [3], in [4], in assay [5] and in assay [6] was inactive. In assay [7], the result was inactive.

In the case of `CN(C)CCCCl`, the result in [1], in assay [2], in assay [3], in [4], in assay [5] and in assay [6] was inactive. Further, the outcome in [7] was inactive.

As to `CN(C(=O)CCCOc1ccc2[nH]c(=O)ccc2c1)C1CCCCC1`, the call in [1], in [2], in assay [3], in [4], in assay [5] and in assay [8] was inactive.

As for `COc1cc(C)nc(-n2nc(C)cc2OC)n1`, the call in assay [1], in assay [2], in assay [3], in [4], in assay [5] and in assay [8] was inactive. The result in [7] was inactive.

Take `C[N+]1(C)CCC(=C(c2ccccc2)c2ccccc2)CC1`: the compound was called inactive in assay [1], in assay [2], in assay [3], in [4], in assay [5] and in [8].

With `CC(=O)OC(C)OC(=O)C(C)c1ccc(-c2ccccc2)c(F)c1` (configuration not stated), the compound was called inactive in assay [1], in assay [2], in [3], in [4], in assay [5] and in [8]. Besides, the result in [7] was inactive.

With `CC[C@H](C)[C@H](N)C1=N[C@H](C(=O)N[C@@H](CC(C)C)C(=O)N[C@H](CCC(=O)O)C(=O)N[C@H](C(=O)N[C@H]2CCCCNC(=O)[C@H](CC(N)=O)NC(=O)[C@@H](CC(=O)O)NC(=O)[C@H](Cc3cnc[nH]3)NC(=O)[C@@H](Cc3ccccc3)NC(=O)[C@H]([C@@H](C)CC)NC(=O)[C@@H](CCCN)NC2=O)[C@@H](C)CC)CS1` ({Ileψ(thiazoline)Cys}-L[dE]IK[dOrn]I[dF]H[dD]N; lactam 4-C), the compound was called inactive in assay [1], in assay [2], in assay [3], in assay [4], in [5] and in [8]. For the same compound, the result in [7] was inactive.

As for `Cc1nnc(C(C)C)n1C1C[C@H]2CC[C@@H](C1)N2CC[C@@H](NC(=O)C1CCC(F)(F)CC1)c1ccccc1` (some centres not stated), the result in [1], in [2], in assay [3], in [4], in assay [5] and in [8] was inactive.

Regarding `CC(C)NNC(=O)c1ccncc1`, the compound was classed as inactive in assay [1], in assay [2], in assay [3], in assay [4], in assay [5] and in assay [8]. For the same compound, the outcome in assay [7] was inactive.

Regarding `CNCCCCOc1ccccc1Cc1ccccc1`, the call in [1], in assay [2], in assay [3], in assay [4] and in [8] was inactive. Moreover, the AC50 in assay [5] was 36.4 µM (active).

Regarding `CC(C[N+](C)(C)C)OC(N)=O` (configuration not stated), the call in assay [1], in [2], in [3], in [4], in assay [5] and in [8] was inactive.

Regarding `O=C[C@H](O)[C@@H](O)[C@@H](O)[C@H](O)CO`, the compound was called inactive in assay [1], in assay [2], in assay [3], in assay [4], in [5] and in assay [8]. For the same compound, in [7], the outcome was inactive.

Take `OCC1CC2CC1C1CCC(CO)C21` (configuration not stated): the outcome in assay [1], in assay [2], in assay [3], in assay [4], in assay [5] and in assay [6] was inactive. For the same compound, the outcome in [7], in assay [9] and in assay [10] was inactive.
